DT40 TDP1 CPT: qHTS for Inhibitors of human tyrosyl-DNA phosphodiesterase 1 (TDP1): qHTS in cells in presence of CPT. hit rate 12% among 420,000. chicken DT40 Tdp1-/-;hTDP1 cells + 20 nM CPT, ATP luminescence, 48 h. Potency, µM (top dose mostly 46.2 µM), actives largely listed as inhibitors; also: nearly all actives have a fitted effect of over 55% in size
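Chicken DT40 Tdp1-/- cells stably complemented with human TDP1 were seeded at 400 cells/well in medium containing 20 nM camptothecin, exposed to pin-transferred compounds, and grown at 37 °C for at least 48 hr. Viability was read as ATP luminescence.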
IL1B secr inh: qHTS for Inhibitors of Inflammasome Signaling: IL-1-beta AlphaLISA Primary Screen; THP-1 LPS/ATP IL-1B secretion, AlphaLISA, 16 h; stronger effect = lower value; activity change, % at 57.5 µM; hit rate 4.7% among 360,000; AID 743279, 2014; in the data active = activity change below about -50%; inconclusive = mostly about -30% to -49%
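Secreted IL-1B measured by AlphaLISA bead assay after 16 h compound exposure of THP-1 cells; compounds (final up to 57.5 uM) added 1 h before LPS (250 ng/mL) and ATP (1.25 mM) stimulation; lower signal means less secretion.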
HT1080 IDH1KD tx: qHTS for induction of synthetic lethality in tumor cells producing 2HG: qHTS for the HT-1080-IDH1KD cell line. hit rate 2% among 360,000. Potency, µM (series often up to 46.1 µM), usual class: cytotoxic. HT-1080 IDH1 knockdown viability, ATP luminescence, 48 h
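Luminescent ATP read-out (CellTiter-Glo, 10 min at room temperature) after 48 h compound exposure at 37 °C gave viability of IDH1-knockdown HT-1080 cells. Activity was normalised to DMSO and cell-free wells, then fitted as concentration-response curves.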
HT1080-NT tox: qHTS for induction of synthetic lethality in tumor cells producing 2HG: qHTS for the HT-1080-NT fibrosarcoma cell line. HT-1080-NT fibrosarcoma viability, CellTiter-Glo ATP luminescence, 48 h. Potency, µM (highest dose often 46.1 µM), usual class: cytotoxic. hit rate 1.6% among 360,000. AID 686970, 2013;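 also: NT is the 2HG producing partner of a matched IDH1 knockdown line; nearly all actives have a fitted effect of over 55% in size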
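Read-out is CellTiter-Glo luminescence after 10 minutes at room temperature, following 48 hours' compound treatment of HT-1080-NT cells (750 cells/well, RPMI, 5% FBS, 37 degrees C).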
TDP1 cell noCPT: qHTS for Inhibitors of human tyrosyl-DNA phosphodiesterase 1 (TDP1): qHTS in cells in absence of CPT; DT40 Tdp1-/- hTDP1 cells, no CPT, ATP luminescence, 48 h; Potency, µM (highest dose often 46.2 µM), usual class: inhibitors; hit rate 15% among 420,000; also: nearly all actives have a fitted effect of over 55% in size
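Luminescent ATP content (CellTiter-Glo) served as the growth readout. Knockout chicken DT40 cells expressing human TDP1 were exposed to compounds without camptothecin for a minimum 48 hr at 37 °C.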
Numbers stand for hits; . = inactive; ? = inconclusive; / = no result given. This is a sample that favours compounds with a hit; in the whole collection about 19% have one here. Unless noted, calls follow the shape of the dose curve; as a rule, active = well fitted curve in the direction sought with a large enough effect; inconclusive = small, poorly fitted or top-dose-only effect, or another doubt; inactive = no such curve, though single readings can be large; an effect the other way counts as inactive or inconclusive.

SMILES	DT40 TDP1 CPT	IL1B secr inh	HT1080 IDH1KD tx	HT1080-NT tox	TDP1 cell noCPT
O=c1cc(-c2ccc(O)c(O)c2)oc2ccc3ccccc3c12	?	.	.	.	15µM
COc1c(Cl)cc(Cl)cc1CNCCSc1nnnn1C	.	/	/	/	.
CCOc1cccc2c1OC(c1cc(OC)c(OC)c(OC)c1)N1N=C(c3ccc(C)o3)CC21 (configuration not stated)	?	?	?	.	25.9µM
COC(=O)c1c(C)sc(-c2c(-c3ccc4c(c3)OCCO4)[nH]c3[nH]c(=O)[nH]c(=O)c23)c1O	.	/	/	/	.
Cn1nc(-c2ccc(Cl)cc2)c2cc(C(=O)NCCN3CCOCC3)sc21	.	.	.	.	?
O=C(Nc1cccc(Cl)c1)c1ccc(F)c(S(=O)(=O)N2CCN(c3ccccn3)CC2)c1	23µM	.	?	.	18µM
Cc1ccc(CNC(=O)C2CC(c3ccccc3F)=NO2)cc1 (configuration not stated)	?	.	?	?	16µM
Cc1cc(C)c(NC(=O)C2CCCO2)c(C)c1 (configuration not stated)	.	.	.	.	.
Cc1[nH]nc2c1C(c1ccccc1F)CC(=O)N2 (configuration not stated)	.	.	.	.	.
Cn1c(NCCOc2ccccc2Cl)nc2cc(-c3ccc(F)cc3)sc2c1=O	?	.	.	.	?
COc1ccc(CCNc2oc(-c3ccccc3OC)nc2C#N)cc1	?	?	?	.	?
COC(=O)c1c(NC(=O)Cc2coc3cc(C)ccc23)sc2c1CCC2	.	/	/	/	3.3µM
CCc1ccc(NS(=O)(=O)c2ccc3c(c2)oc(=O)n3C)cc1	?	.	.	.	.
Cn1c2c(c(=O)n(C)c1=O)C(c1ccccc1[N+](=O)[O-])CC(=O)N2 (configuration not stated)	.	/	/	/	?
CCc1ccc(N/C(SC)=C(/C#N)C(N)=O)cc1	?	.	.	.	?
CN(C(=O)c1ccc(NC(=O)Cc2ccc(NC(=O)C3CCN(C(=O)CCc4ccccc4)CC3)cc2)cc1)C1CCCC1	23µM	.	.	.	21µM
CC(C)(C)n1nnnc1C(c1cccnc1)N1CCN(c2cccc(C(F)(F)F)c2)CC1 (configuration not stated)	18.4µM	.	.	.	20.6µM
O=C(c1cccc(F)c1)N1CCC2(CC1)CN(c1ccc(-c3ccccc3)cc1)C2	?	/	/	/	14.6µM
O=C(c1ccco1)N1CCN(CCCCOc2ccc(F)cc2)CC1	?	.	.	.	?
CC(=O)Nc1nc(NCc2ccccc2Cl)n(-c2ccccc2)n1	.	.	.	.	.
Cc1cc(S(=O)(=O)Nc2ccc3oc4c(c3c2)CCCC4)ccc1Cl	21µM	/	/	/	23µM
COc1ccc2cc(C(=O)C3CCCN(C(=O)Cc4c(C)noc4C)C3)ccc2c1 (configuration not stated)	23µM	.	.	.	21µM
CCC1CCCCN1CCCNC(=O)c1cc2c(Cl)nc3ccc(C)cc3c2s1 (configuration not stated)	5.2µM	/	/	/	4.6µM
COc1cccc(OC)c1OCCCOc1c(OC)cccc1OC	.	.	.	.	?
Cc1cnc(CNc2ncnc3ccc(-c4ccccc4C)cc23)cn1	16.4µM	/	/	/	?
COc1ccccc1N(CC(=O)NCCSCc1ccccc1)S(C)(=O)=O	.	.	.	.	.
COc1ccc(NC(=S)NC(NC(=O)c2cccc(C)c2)C(Cl)(Cl)Cl)c([N+](=O)[O-])c1 (configuration not stated)	?	.	?	?	?
CCOc1ccc(NC(=O)c2ccc3c(c2)nnn3C2CCCC2)cc1	.	/	/	/	?

Bioassay records: PubChem BioAssay, National Center for Advancing Translational Sciences (NCATS)
